SMILES strings stand for the structures. Values without a mark were called inactive. Active and inactive are the calls of the source. Calls follow the shape of the dose curve; as a rule, active = well fitted curve in the direction sought with a large enough effect in the repeat runs; inconclusive = weak or mixed curves; inactive = flat fitted curve, though single readings scatter.

For 40 compounds, outcome and fluorescence, % of fluorescent control results are on record in PubChem BioAssay (Tox21).
% is scaled to controls: 0 for no effect and ±100 for the full control effect.

A short description of this test: qHTS assay to test for compound auto fluorescence at 590 nm (red) in HEK293 cell free culture (AID 720683). The note with it: cell-free medium autofluorescence, Ex540/Em590 red; series mostly up to 91.3 µM. An excerpt:
U.S. Tox21 Program National Center for Advancing Translational Sciences [NCATS] NIH Chemical Genomics Center [NCGC] U.S. Environmental Protection Agency [EPA] National Institutes of Environmental Health Sciences [NIEHS] National Toxicology Program [NTP] U.S. Food and Drug Administration [FDA] Tox21 Assay Overview: Compound auto fluorescence often interferes with screening of the compound library against various biological targets and signaling pathways. Some of these compounds may have fluorophoric properties. Such properties may interfere with the assay outputs resulting in false positives and/or negatives. To decrease such complications and ensure the compound activities are relevant in terms of biological response, the Tox21 10K compound library was screened for auto fluorescence. From the fluorophores used as reporter signals in our screening assays, the auto fluorescence equivalencies of compounds against three fluorophores have been evaluated: Triamterene, Fluorescein and Rose Bengal sodium for blue, green and red fluorescence, respectively. The fluorescence intensities were measured using Excitation/Emission wavelengths at 405/460nm, 485/535nm and 540/590nm for blue, green and red labels, respectively. This assay includes the red fluorescence data.
Tox21 Assay Protocol Summary: 5 uL of culture medium (DMEM containing 10% FBS) per well was dispensed into black wall/clear bottom 1536-well plates using a Multidrop Combi Dispenser (ThermoFisher Scientific, Waltham, MA). After 23 nL compound or DMSO vehicle was transferred into assay plate by a pintool work station (Kalypsys, San Diego, CA), fluorescence intensities in the assay plates were measured by an Envision (PerkinElmer, Shelton, CT) plate reader using three labels for measuring blue, green and red fluorescence at […] 460, 535 and 590nm respectively.
(In general: Quantitative high-throughput screening tests each substance at several concentrations.)
On to `CC(CN=Cc1ccccc1O)N=Cc1ccccc1O` (stereo not given), for which the compound was called inactive.
Take `COC(=O)c1cc(Cl)ccc1[N+](=O)[O-]`: the result was inactive.
For `Cc1ccc(S(=O)(=O)NC(=O)NC2CCCC2)cc1`, the call was inactive.
On to `CC1(C)CC(=O)CC(C)(C)N1`, for which the compound was classed as inactive.
Regarding `CC(COc1ccccc1)NC(C)C(O)c1ccc(O)cc1` (stereo not given), the fluorescence, % of fluorescent control was 0.208% [at 18.6 µM].
`FC(F)(Cl)C(F)(Cl)Cl`: the result was inactive.
For `CC[C@H](NC(C)C)[C@H](O)c1ccc(O)c2[nH]c(=O)ccc12`, the compound was called inactive.
`[O-][n+]1ccc(Cl)cc1`: the result was inactive.
The same measure, in the same setting: as for `CCCCOc1ccc(N)cc1`, the entry is “inactive”.
For the compound `Clc1nc2ccccc2nc1Cl`, the call was inactive.
Take `O=C(O)CNc1ccccc1`: the compound was classed as inactive.
Take `Cc1nc2sccn2c(=O)c1CCN1CCC(=C(c2ccc(F)cc2)c2ccc(F)cc2)CC1`: the outcome was inactive.
As to `CCCCCCCCCCCCN1CCOCC1`, the compound was classed as inactive.
As to `CC(C(=O)O)c1ccc2c(c1)Cc1cccnc1O2` (stereo not given), the call was inactive.
For the compound `C[C@]12CCC(=O)C=C1[C@@H]1C[C@@H]1[C@H]1[C@@H]3[C@@H]4C[C@@H]4[C@@]4(CCC(=O)O4)[C@@]3(C)CC[C@@H]12`, the compound was called inactive.
For the compound `O=C(OCCCCCOC(=O)c1ccccc1)c1ccccc1`, the result was inactive.
As for `CCCCCCCCNC`, the call was inactive.
As for `CC(C)(Cc1c[nH]c2ccccc12)NCC(O)COc1ccccc1C#N` (stereo not given), the call was inactive.
Consider `C=CCCC`, for which the compound was called inactive.
As for `CC(C)C[C@H](NC(=O)[C@H](Cc1ccccc1)NC(=O)c1cnccn1)B(O)O`, the call was inactive.
Turning to `Cc1ccc2ccccc2c1[N+](=O)[O-]`, the compound was called inactive.
With `O=[N+]([O-])c1ccc(Cl)cc1Cl`, the result was inactive.
Still for that read-out and setting: the entry for `NC(=O)c1ccccc1C(N)=O` is “inactive”.
In the case of `O=C(O)c1ccncc1`, the call was inactive.
`CCCCCO`: the compound was called inactive.
Consider `CCCCCCCCCCCCCCCCC(=O)O`, for which the compound was classed as inactive.
For the compound `CCC(=O)O[C@@H]1C[C@H]2CC[C@]1(C)C2(C)C`, the compound was called inactive.
For `CC(C)=CCC/C(C)=C/C=N/O`, the result was inactive.
Consider `CCOC(C)OCC`, for which the result was inactive.
Turning to `CCCC1CCCC(=O)O1` (stereo not given), the outcome was inactive.
For `O=C(Cl)c1ccc(F)c(Cl)c1`, the result was inactive.
As to `CC(C)CC(C)(C)C`, the call was inactive.
`CCOc1ccccc1O`: the outcome was inactive.
Regarding `Cc1c(-c2cccnc2)c2ccccc2n1CCCCC(=O)O`, the compound was classed as inactive.
The same measure, in the same setting: the entry for `CCc1cnc(C(=O)O)c(C(=O)O)c1` is “inactive”; for `NCCOCCOCCN` it is “inactive”; for `NC(=O)c1ccccc1` it is “inactive”.
With `COc1ccc(C(=O)c2ccc(C)cc2)c(O)c1`, the call was inactive.
Take `CC1(C)[C@@H]2CC[C@]3(C2)[C@@H]1C(=O)CCC3(C)C`: the call was inactive.
Turning to `CC(=O)CC/C=C(\C)CC/C=C(\C)CC/C=C(\C)CCC=C(C)C`, the result was inactive.
